Measured values as given in PubChem BioAssay AID1347120 (National Center for Advancing Translational Sciences (NCATS), 2019).
Among all 390,000 compounds or so, about 930 (0.24%) were called active. Inconclusive results (about 5%) are left out. The list comes from a sample in which actives are over-represented; it also holds similar structures and randomly drawn compounds. A number with no mark means an inactive call. The call rests on the fitted dose curve; in most records, active means well fitted activation curve with a large enough effect; inconclusive means small, poorly fitted or top-dose-only effect; inactive means no such curve, though single readings can be large or run the other way.

experiment: qHTS for Suppressors of FUS Proteinopathy: Primary screen using FUS-linked yeast assay; further: nearly all actives have a fitted effect of over 55% in size;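 on growth rescue (activation): plate controls were DMSO vehicle for no effect and reference control for full effect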; settings: S. cerevisiae FUS-expressing, OD600, 24 h; Potency: growth rescue; series mostly up to 76.6 µM; growth rescue (activation): at the top concentration
Source text: Several widespread neurodegenerative diseases, including Alzheimer disease, Huntington disease, Frontotemporal Lobar Degeneration (FTLD) and Amyotrophic Lateral Sclerosis (ALS), share a common pathological feature, namely accumulation of specific protein aggregates in diseased tissue. These diseases which is associated with protein misfolding (proteinopathies) have become increasingly problematic as the population ages and life expectancies are extended. Most proteinopathies are currently incurable, a situation confounded by the fact that the basis of neurodegeneration is generally poorly understood. There exists urgent and significant need to find therapeutics that can inhibit the toxicity associated with protein aggregation. A novel approach to understand the underlying mechanisms of neurodegenerative diseases has recently emerged in which the disease conditions are modeled in the yeast (Saccharomyces cerevisiae), a tractable eukaryotic organism with conserved protein quality control mechanisms. Yeast offers quick and reliable genetic manipulations and can be easily tailored to high-throughput screening (HTS).
For this project, a yeast model of the FUS proteinopathies (a spectrum of neurodegenerative diseases that include ALS and a subtype of FTLD) was generated and employed. The cytoplasmic accumulation of the DNA/RNA-binding protein FUS (also known as TLS) is causative to both familial and sporadic forms of ALS and FTLD. This yeast model recapitulates neuronal pathology by showing severe cytotoxicity associated with cytoplasmic accumulation of FUS aggregates and a specific interaction between FUS and TDP-43, another ALS-associated protein. […] Specifically, the cellular accumulation of misfolded FUS that disrupts RNA homeostasis in both yeast and higher eukaryotes. This model was validated to be suitable for quantitative HTS (qHTS) use for finding genetic or chemical factors that restore growth. […] Identified compounds that inhibits FUS-yeast toxicity is flagged, re-acquired, and validated for further investigation and optimization.
NIH Chemical Genomics Center [NCGC]
NIH Molecular Libraries Probe Production Centers Network [MLPCN]
Assay Submitter (PI): Frank Shewmaker PhD, Uniformed Services University of the Health Sciences
Compound CP55940 was used as the positive control. Column 1 was treated with CP55940 titration from 92uM (final concentration, 1:2 dilution), while Column 2 was treated with top dose 92uM. Columns 3 and 4 were treated with DMSO only as negative control to assess background and noise signal.
Four hundred fifty microliter of cultured yeast (in 20mL rich medium) provided by Dr. Shewmaker lab was incubated at 30C at 99% humidity for 3hr. The culture was then spun down at 4000rpm for 5min and the cell pellet was resuspended in 2mL of Sdmin Media + ALU(330) + 2.5% Raffinose. One hundred microliter of the suspension was added to 900uL of water and OD of the solution was obtained. Twenty mL of responding medium (provided by Shewmaker lab) + 2.5% raffinose was added to ensure cell density of 0.1; the solution was incubated overnight. Working cell solution (FUS-yeast in Sdmi + Sdmi + 1X ALU + 2% galactose media) was prepared (final OD at 0.005) and 3uL was dispensed in a 1536-well Aurora high based clear bottom assay plates. Controls and library compounds (at various final concentrations from 40uM to 0.32uM) were added using a 1536-well pin array using the Kalypsys pin-tool. The plates were then incubated for 24hrs in a cell-culture incubator (30C; 99% humidity). Absorbance at 600nm was then read using the PerkinElmer ViewLux plate reader.
Potency means the concentration at half of the fitted maximal effect.

Row | SMILES | growth rescue (activation) [%] | Potency
1 | CCOC(=O)c1c(NC(=O)c2ccc(S(=O)(=O)N(CC)CC)cc2)sc2c1CCCCC2 | -13.5 | 
2 | CCN1C(=O)[C@H]2[C@@H](c3ccc(-c4ccc(F)cc4)cc3)N[C@@](Cc3ccccc3)(C(=O)OC)[C@H]2C1=O |  | 11.2 µM (active)
3 | Cc1ccc(CN2C(=O)SC(Nc3ccccc3)C2=O)cc1 (stereo not given) | -7.07 | 
4 | CC(=O)c1sc(N2C(=O)c3oc4ccccc4c(=O)c3C2c2ccc(C)cc2)nc1C (stereo not given) | 3.74 | 
5 | COC(=O)[C@]12C[C@H](CC(=O)NCC34CC5CC(CC(C5)C3)C4)C(=O)N(Cc3ccc(Cl)cc3Cl)C1=C[C@H](COCc1ccccc1)O[C@@H]2C | 31.5 | 
6 | Cc1ccc(-c2csc(C(C#N)=C(O)CN3CCN(C(=O)c4ccco4)CC3)n2)cc1 |  | 28.2 µM (active)
7 | CCOc1ccc(NC(=O)c2c(NC(=O)Cc3ccccc3)sc3c2CCCCC3)cc1 | 18.3 | 
8 | COc1ccc(C2C(=O)N(C3CCCCCC3)CC(=O)N2CCc2ccc(Cl)cc2)cc1OC (stereo not given) | 21.5 | 
9 | COc1ccc(Cc2nc3ccc(C(=O)NCc4ccccc4C)cc3o2)cc1 | 6.51 | 
10 | O=C(CNC(=O)OCc1ccccc1)Oc1cc2oc(=O)cc(-c3ccccc3)c2cc1Cl |  | 12.6 µM (active)
11 | CCOc1ccc(Nc2c(S(=O)(=O)c3ccccc3)cnc3ccccc23)cc1 | 43.5 | 
12 | CCc1ccc(CN(Cc2ccco2)C(=O)COc2ccc(Cl)c(C)c2)cc1 | 30.5 | 
13 | Fc1ccc(-c2nc(Nc3cccc(Cl)c3)nc3c2COc2ccccc2-3)cc1 | -6.76 | 
14 | Cc1ccc(NC(=O)c2cc(S(=O)(=O)NCCC3=CCCCC3)ccc2F)cc1C | 15.8 | 
15 | Cc1oc2ccc(O)c(CN3CCCCC3)c2c1C(=O)Nc1cccc(C(F)(F)F)c1 | 24.9 | 
16 | Cc1ccc(Nc2ccc3cc(S(=O)(=O)N4CCCCC4)ccc3n2)cc1F | -5.75 | 
17 | CCN(C(=O)CSc1nnc(C)n2c1cc1occc12)c1ccccc1 | 22.4 | 
18 | Cc1cccc(CSc2nc3ccncc3n2CC(=O)N(C)C2CCCCC2)c1 | 11.2 | 
19 | Cc1onc(-c2ccc(F)cc2F)c1C(=O)Nc1cccc(C(F)(F)F)c1 | 8.05 | 
20 | CCOc1ccccc1NC(=O)C1CCCN(S(=O)(=O)c2cn(C)cn2)C1 (stereo not given) | 4.87 | 
21 | O=C(CSc1nccn1Cc1ccc(Cl)cc1)NCc1ccccc1 | 17.8 | 
22 | CCOCCCn1c(SCC(=O)Nc2ccc(CC)cc2)nc2ccccc2c1=O | 4.6 | 
23 | Cc1ccc(NC(=O)C(c2ccccc2)N2CCN(C(=O)c3ccco3)CC2)cc1 (stereo not given) | 31.1 | 

Row | SMILES | growth rescue (activation) [%] | Potency
24 | Cc1cc(NC(=O)C2CCC(CNS(=O)(=O)c3ccc(Br)s3)CC2)ccc1Br (stereo not given) | -10.7 | 
25 | CCC(C(=O)Nc1cccc(-c2nc3cccnc3s2)c1C)c1ccccc1 (stereo not given) | -6.93 | 
26 | COc1ccc(CCNC(=O)c2nn(C)c3c2CSc2ccccc2-3)cc1OC | 12.3 | 
27 | COC(=O)c1cc2occc2n1Cc1nc(-c2ccc(C)cc2)oc1C | 17.4 | 
28 | C#CCOCCOCCOCCNc1nc(N2CCOCC2)nc(N2CCN(C(=O)[C@H](Cc3ccc(O)cc3)n3cc(CCO)nn3)CC2)n1 | -3.33 | 
29 | CN1C(=O)c2[nH]nc(-c3ccc(F)cc3)c2C1c1ccccn1 (stereo not given) | -19.3 | 
30 | CCCCCN(C(=O)CCC(=O)OCC(=O)NC1CCC(C)CC1)c1c(N)n(CCCC)c(=O)[nH]c1=O (stereo not given) |  | 31.6 µM (active)
31 | O=C(Nc1c(C(=O)N2CCN(c3ccc(F)cc3)CC2)oc2ccccc12)c1ccco1 | 38.7 | 
32 | C#CCOCCOCCOCCNc1nc(N2CCN(C(=O)CCCCCCCCCCNC(=O)[C@H]([C@@H](C)CC)n3cc(CCCCN=C(N)N)nn3)CC2)nc(N2CCN(C(=O)CCCCCCCCCCNC(=O)[C@H](CO)n3cc(CCCSC)nn3)CC2)n1 |  | 3.16 µM (active)
33 | CCN(CC)C(=O)CSc1nc2ccsc2c(=O)n1Cc1ccccc1Cl | 14 | 
34 | O=C(CSc1nccn1-c1ccc(F)cc1)Nc1cccc2ccccc12 | 12.2 | 
35 | CCc1cccc(NC(=O)c2cc(-c3ccccc3)n[nH]2)c1 | -10.8 | 
36 | Cc1cc(C(=O)Nc2cccc(C(F)(F)F)c2)c2c(C)nn(-c3cccc(F)c3)c2n1 | 15.4 | 
37 | COc1ccc(N2CCN(c3cc(C)nc4nncn34)CC2)cc1 | -24.9 | 
38 | CCc1ccccc1NC(=O)CSc1nnc(-c2ccccc2)c(-c2ccccc2)n1 | 31.2 | 
39 | COc1ccc(-c2cn3c(n2)sc2cc(C(=O)Nc4ccccc4F)ccc23)cc1 | 19.4 | 
40 | CCN1C(=O)[C@H]2[C@@H](c3ccc(-c4ccc(OC)cc4)cc3)N[C@@](Cc3ccccc3)(C(=O)OC)[C@H]2C1=O | -1.62 | 
41 | CC(C)c1ccc(S(=O)(=O)Nc2ccc(O)c(Sc3nc4ccccc4s3)c2)cc1 | 30.6 | 
42 | CCOC(=O)N1CCN(S(=O)(=O)c2cc(Br)cc3c2N(C(=O)C2CC2)CC3)CC1 | 1.43 | 
43 | Cc1ccc(CNC(=O)CCC(=O)N2Cc3ccccc3Oc3ncccc32)cc1 | -4.72 | 
44 | CC(=O)N1CCCc2cc(S(=O)(=O)N3CCC(C(=O)NCc4ccc(F)cc4)CC3)ccc21 | 2.3 | 
45 | COc1ccccc1C1/C(=C(/O)c2ccc(OC(C)C)cc2)C(=O)C(=O)N1c1cc(C)on1 (stereo not given) |  | 20 µM (active)
